Screening data from PubChem BioAssay.
A selection: hits, their analogues and other compounds. The true share with any hit is near 4.7%.
TIM10 inh – growth inhibitors of TIM10 yeast strain. S. cerevisiae TIM10 strain growth, BacTiter-Glo luminescence, 24 h. inhibition, % at 10 µM. actives 1.4% (n = 330,000). AID 463195;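 active means inhibition of 40% or more at the single tested concentration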;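 further: wild-type TIM10 isogenic control strain grown at permissive 25 °C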
tim23-1 inh – inhibits growth of tim23-1 mutant yeast; S. cerevisiae tim23-1 growth, BacTiter-Glo luminescence, 24 h; inhibition, % at 20 µM; actives 1.3% (n = 330,000);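 active means growth inhibition of the mutant yeast at or above 50%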;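 further: temperature-sensitive mutant grown at 25 °C; plate controls were DMSO-treated mutant yeast for no effect and medium wells lacking yeast for full effect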
tim10-1 inh – growth inhibitors of tim10-1 mutant yeast; AID 463190; S. cerevisiae tim10-1 ts strain growth, BacTiter-Glo, 24 h; inhibition, % at 20 µM; actives 2.2% (n = 330,000);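 active means inhibition of at least 40%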;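 further: mutant grown at 25 °C; 0% = DMSO wells with yeast and 100% = wells holding no yeast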
ATG4B inhibitor – inhibitors of human ATG4B cysteine protease; Q9Y4P1; ATG4B cleavage of LC3-PLA2, NBD-HPC fluorescence, 1 h; inhibition, % at 8.33 µM; actives 0.51% (n = 340,000); in the data active means inhibition above about 40%
Target sequence (Q9Y4P1 whole entry, looked up): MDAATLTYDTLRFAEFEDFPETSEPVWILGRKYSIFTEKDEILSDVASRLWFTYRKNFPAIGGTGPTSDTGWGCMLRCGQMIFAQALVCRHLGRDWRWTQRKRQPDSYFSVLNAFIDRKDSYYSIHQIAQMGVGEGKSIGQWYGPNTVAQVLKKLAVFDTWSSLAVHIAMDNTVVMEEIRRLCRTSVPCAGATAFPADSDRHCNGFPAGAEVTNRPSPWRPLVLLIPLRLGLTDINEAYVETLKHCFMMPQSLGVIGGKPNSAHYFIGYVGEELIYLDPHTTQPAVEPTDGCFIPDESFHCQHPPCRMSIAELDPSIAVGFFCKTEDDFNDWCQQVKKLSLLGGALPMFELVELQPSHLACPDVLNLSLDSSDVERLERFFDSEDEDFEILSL
SKKanGAS inh – inhibitors of SKKanGAS S. pyogenes growth in kanamycin (SK-promoter or general growth effect); BacTiter-Glo, 6 h; inhibition, % at 7.5 µM; actives 1.3% (n = 300,000); AID 1662;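 active means mean replicate score, as percent of positive control median, at least 50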;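 further: strain carries kanamycin resistance gene driven by streptokinase promoter and grows in 40 µg/ml kanamycin; loss of luminescence reflects streptokinase promoter inhibition or plain growth inhibition; 0% = median of DMSO wells and 100% = positive control at its reference dose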
PfHsp90 yeast 2 – growth inhibition of yeast expressing Plasmodium Hsp90. S. cerevisiae expressing PfHsp90, BacTiter-Glo ATP, 48 h; yeast lacking PDR1 and PDR3 efflux regulators. inhibition, % at 9.4 µM. actives 0.32% (n = 310,000). AID 504621;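 active means every replicate shows inhibition above about 80%, whatever the replicate mean, limit read from the data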;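 further: 0% = DMSO neutral controls and 100% = 20 µM radicicol positive controls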
tim10-1 conf – tim10-1 yeast growth inhibition, confirmed | actives 56% (n = 7,400) | S. cerevisiae tim10-1 ts strain growth, BacTiter-Glo, 24 h | shares compounds with tim10-1 inh | inhibition, % at 20 µM;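 active means inhibition of yeast growth at or above a set limit in either of two repeat tests at 20 µM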;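 further: tim10-1 mutant grown at permissive 25 °C to find synthetic lethal compounds; 0% = DMSO yeast wells and 100% = medium wells without yeast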
Numbers without * were called inactive; / = no result given.

SMILES	TIM10 inh	tim23-1 inh	tim10-1 inh	ATG4B inhibitor	SKKanGAS inh	PfHsp90 yeast 2	tim10-1 conf
COc1ccc2nc(SCC(N)=O)cc(C)c2c1	8	6	25	12	-11	-18	/
Cc1ccc(NCCC(=O)c2cccs2)cc1C	1	24	7	-3	6	5	/
CC1CCCN(S(=O)(=O)c2ccc(C(=O)Nc3nnc(-c4ccccc4Cl)o3)cc2)C1 (stereo not given)	22	-5	42*	0	97*	-9	7
CCN1C(=O)c2ccccc2S(=O)(=O)c2ccc(C(=O)NCC(OC)OC)cc21	6	10	-2	1	5	19	/
C=CCc1cccc(CNc2ccc(Br)cc2)c1O	35	37	43*	-1	24	-8	64*
CCN(C1CCCCC1)S(=O)(=O)c1cc(C)ccc1OC	34	40	43*	-9	-1	3	23
N#CCCN1CCCc2cc(N=Nc3ccc(C(F)(F)F)cc3)ccc21	26	22	41*	5	20	10	34*
CCNc1ccc(Br)cc(C(=O)/C=C/c2c(Cl)cccc2Cl)c1=O	39	33	55*	34	-9	29	49*
Cc1ccc(CN(Cc2ccco2)C(=S)Nc2ccccc2C)cc1	10	10	42*	-22	11	11	26
Cc1ccccc1CSc1nnc(NC(=O)Cc2cccs2)s1	11	11	4	20	3	0	/
Cc1cc(NC(=S)N(CCN2CCOCC2)Cc2ccccc2F)ccc1Cl	32	25	44*	-3	-4	19	16
O=C(CC(C(=O)N1CCc2ccccc21)n1ccnc1)N1CCc2ccccc2C1 (stereo not given)	17	20	40*	-1	6	/	35*
Nn1cnnc1SCC(=O)Nc1ccc2c(c1)OCCO2	19	22	5	-12	-2	-14	/
COc1ccc(C2=NCN(c3ccc(C)cc3)C(=S)N2)cc1	3	0	-3	-6	-7	2	/
Cn1c2ccccc2c(=O)c2cc(C#CC3(O)CCCCC3)ccc21	-7	-3	44*	-5	22	0	39*
O=S(=O)(/N=C(/Sc1ccccc1)c1ccccc1)c1ccccc1	39	31	52*	7	1	-5	43*
O=C(Nc1ccc(N2CCOCC2)c(Cl)c1)c1c(F)c(F)c(F)c(F)c1F	32	24	50*	-3	1	-40	40*
COc1cc2c(cc1NC(=O)COC(=O)[C@@H](NC(=O)c1ccccc1F)C(C)C)oc1ccccc12	21	20	40*	9	21	6	20
CC(=C\c1ccco1)/C=C(\C#N)C(=O)NCCc1c[nH]c2ccccc12	38	31	43*	6	6	19	42*
Cc1ccc(-c2nn(-c3ccccc3)cc2C(=O)N2CCOCC2)cc1	32	36	40*	-8	2	-1	24
CCOc1cc(-c2c(C#N)c(N)nc3c2CCCC3C)ccc1O (stereo not given)	37	49	46*	-2	0	-28	35*
Nc1ccc(-c2c3ccccc3nc3ccccc23)cc1	/	/	/	5	1	13	/
O=C(COc1ccccc1Cl)Nc1nc(-c2cccs2)cs1	28	32	27	19	30	11	/
CCc1c(C)[nH]n(-c2nc(-c3cccc([N+](=O)[O-])c3)cs2)c1=O	17	0	17	-16	6	24	/
O=c1c(Cl)c(Nc2cccc(Cl)c2)cnn1-c1nc2ccccc2s1	23	27	19	-7	23	-1	/
SMILES	TIM10 inh	tim23-1 inh	tim10-1 inh	ATG4B inhibitor	SKKanGAS inh	PfHsp90 yeast 2	tim10-1 conf
CCOC(=O)c1ccc2c(c1)nc(SCC(=O)N1CCOCC1)n2CC	11	-1	11	-9	0	/	/
Cc1occc1C(=O)Nc1sc2c(c1C(N)=O)CCCCC2	39	28	48*	-8	3	-17	23
O=C(c1noc2c1CCc1ccccc1-2)N1CCCc2ccccc21	2	40	42*	35	-12	-3	24
Cc1nnc(N/N=C/c2cccc(OCc3ccc(Cl)c(Cl)c3)c2)n1N	24	41	43*	1	8	-11	36*
O=C(COn1nnc2ccc(Cl)cc21)NC12CC3CC(CC(C3)C1)C2	37	48	40*	-3	3	12	32*
CCOc1ccccc1N1CCN(C(=O)c2ccc(-c3ccc(OC(C)=O)cc3)cc2)CC1	16	38	41*	-6	34	-21	23
Cc1ccc2sc(N(CCCN(C)C)C(=O)c3ccc(S(=O)(=O)N4CCc5ccccc5C4)cc3)nc2c1C	20	20	40*	15	6	10	29
Cc1ccccc1C(=O)NC(=S)Nc1ccccc1[N+](=O)[O-]	28	-1	9	13	-2	-15	/
Cc1ccnc(NC(=O)CSc2ccccn2)c1	-5	3	-4	-1	-6	-3	/
CC(C)N=C1NN=C(c2ccc(Cl)c(Cl)c2)CS1	12	36	48*	7	44	-8	25
Fc1ccccc1N1CCN(Cc2cc(-c3ccccc3)on2)CC1	18	23	22	-8	-9	-3	/
COC(=O)CSc1nnc(C)n1-c1cccc(C#N)c1	7	32	7	3	6	/	/
Cc1c(Cl)cccc1NC(=S)/C(=C(\[O-])c1ccc(Cl)s1)[n+]1ccccc1	19	42	47*	37	45	-6	36*
O=C(CN1CCC(C(=O)c2ccc(Cl)cc2)CC1)Nc1ccc2c(c1)OCCO2	15	35	44*	-1	-3	10	25
COc1ccc(CN2CC(=O)N(c3ccc(C)cc3)C2=S)cc1OC	4	21	26	10	2	-11	/
COc1ccc(NC(=O)C2CCN(C(=O)NCc3ccccc3)CC2)cc1	10	3	0	4	-3	-8	/
Cc1cccc(C)c1NC(=O)C(c1ccc(Cl)cc1Cl)N1CCCCC1 (stereo not given)	18	-3	42*	-1	6	-2	23
CCOc1ccc(C2C(C(=O)Nc3ccc(F)cc3)=C(C)Nc3nc(CCCO)nn32)cc1 (stereo not given)	3	0	-9	-7	-2	14	/
CCCn1c(=O)c(C(=O)NCCc2ccccc2)c(O)c2ccccc21	3	40	-3	10	9	10	/
